{"source": "PubChem BioAssay AID540276", "about": "(National Center for Advancing Translational Sciences (NCATS), 2011)", "note": "Out of some 300,000 compounds screened, about 5,400 (1.8%) were called active. About 28% were inconclusive and are not listed. Calls come from the whole dose curve; tested in HEK293 cells. The entries come from a sample that favours actives as a whole. Entries that show only a call come without a potency. Potency is the fitted concentration of half-maximal effect."}
{"experiment": "qHTS for inhibitors of binding or entry into cells for Marburg Virus", "details": "Marburg virus pseudotyped entry inhibition, cell reporter; series mostly up to 37.8 µM"}
{"molecule": "CC1(C)C(=O)CCC2(C)C1=CCC1C2C(=O)CC2(C)C1CCC2(O)C(=O)CO", "note": "(centres undefined)", "Potency": "inactive"}
{"molecule": "CN(C(=O)CC1C(=O)NCCN1Cc1ccc2ccccc2c1)C1CCOCC1", "note": "(centres undefined)", "Potency": "inactive"}
{"molecule": "CN(Cc1ccccc1)C(=O)C(=O)c1cn(CC(=O)N2CCCC2)c2ccccc12", "Potency": "inactive"}
{"molecule": "Cc1ccc(C)c(NC(=O)C2CCCN2C(=O)OC(C)(C)C)c1", "note": "(centres undefined)", "Potency": "inactive"}
{"molecule": "Cc1ccc(NC(=O)CCCNC(=O)c2ccc(Cl)cc2)cc1S(=O)(=O)N1CCCCC1", "Potency": "inactive"}
{"molecule": "Cc1cc(N2CCN(S(=O)(=O)c3ccc(C)c(C)c3)CC2)c2ccccc2n1", "Potency": "16.4 µM (active)"}
{"molecule": "c1cnc(NC2C3CC4CC(C3)CC2C4)nc1", "note": "(centres undefined)", "Potency": "inactive"}
{"molecule": "Cc1cccc(C)c1Nc1nnc(SCC(=O)Nc2sccc2C#N)s1", "Potency": "inactive"}
{"molecule": "O=C(Nc1ccccc1N1CCN(c2ccccc2)CC1)c1cccc(F)c1", "Potency": "inactive"}
{"molecule": "Cn1c(Cl)cnc1[C@H]1CC(=O)c2cc(Cl)ccc2O1", "Potency": "10 µM (active)"}
{"molecule": "O=C(Nc1cccc(NC(=O)c2ccc(Br)cc2)c1)c1ccccc1", "Potency": "inactive"}
{"molecule": "CCOC(=O)c1ccc(N2C(=O)c3n[nH]c(C)c3C2c2ccc(O)c(OC)c2)cc1", "note": "(centres undefined)", "Potency": "inactive"}
{"molecule": "O=C(CCl)NNc1cccc(Cl)n1", "Potency": "inactive"}
{"molecule": "Cc1c(C(=O)N2CCOCC2)[nH]c2ccc(OCc3ccccc3)cc12", "Potency": "inactive"}
{"molecule": "CCC(=O)Nc1ccc(S(=O)(=O)Nc2c(NC)c3ccccc3oc2=O)cc1", "Potency": "inactive"}
{"molecule": "O=C(c1cccnc1)N(Cc1ccccc1)C(=O)c1cccnc1", "Potency": "inactive"}
{"molecule": "O=C(c1cc2cc(Br)cc(Br)c2oc1=O)N1CCOCC1", "Potency": "inactive"}
{"molecule": "CC(NCc1nc2ccccc2n1C)C12CC3CC(CC(C3)C1)C2", "note": "(centres undefined)", "Potency": "11.2 µM (active)"}
{"molecule": "CCOC(=O)C1CCN(C(=O)CN2C(=O)c3cccnc3Oc3ccc(C)cc32)CC1", "Potency": "inactive"}
{"molecule": "O=C(NC1(C(F)(F)F)N=C(c2ccccc2)N(C2CCCCC2)C1=O)c1ccccc1F", "note": "(centres undefined)", "Potency": "inactive"}
{"molecule": "O=C(O)c1ccc(S(=O)(=O)c2ccccc2)s1", "Potency": "inactive"}
{"molecule": "CCOc1ccc2[nH]c(=O)c(CN(Cc3nnnn3Cc3ccccc3)CC3CCCO3)cc2c1", "note": "(centres undefined)", "Potency": "inactive"}
{"molecule": "CCC(C)C(=O)Nc1ccccc1N1CCN(c2ccc(F)cc2)CC1", "note": "(centres undefined)", "Potency": "12.6 µM (active)"}
{"molecule": "CC12CCC(=O)N1C(C(=O)NCCN1C(=O)S/C(=C\\c3ccccc3F)C1=O)CS2", "note": "(centres undefined)", "Potency": "inactive"}
{"molecule": "COc1ccc(-c2nn(-c3ccccc3)cc2CN2CCCO2)c(F)c1", "Potency": "inactive"}
{"molecule": "O=C(OC12CC3CC(CC(C3)C1)C2)c1ccc(NCc2cc(O)ccc2O)cc1", "Potency": "4.47 µM (active)"}
{"molecule": "CC(C)(C)S(=O)(=O)c1ccccc1-c1noc(-c2ccccc2)c1C(N)=O", "Potency": "inactive"}
{"molecule": "CCN1CCN(Cc2c(O)ccc3oc(C)c(C(=O)Nc4ccc(C)cc4C)c23)CC1", "Potency": "inactive"}
{"molecule": "COc1ccccc1NC(=O)C(C)OC(=O)c1ccc(-n2cnnn2)cc1", "note": "(centres undefined)", "Potency": "inactive"}
{"molecule": "CCOC(=O)C1CCN(c2nc3ccccc3nc2[C@@H](C#N)C(=O)OC(C)C)CC1", "Potency": "inactive"}
{"molecule": "CCCn1nc(NS(=O)(=O)c2ccc(F)cc2)c2cc3ccccc3nc21", "Potency": "inactive"}
{"molecule": "CC1CCN(C(=O)CCc2nnc3ccc(NCc4ccco4)nn23)CC1", "Potency": "3.16 µM (active)"}
{"molecule": "CCOc1ccc(CN2CCN(Cc3ccc4cc(F)ccc4n3)CC2CCO)cc1", "note": "(centres undefined)", "Potency": "10 µM (active)"}
{"molecule": "O=C(Nc1cccc2c1CCCC2)c1ccc(F)cc1", "Potency": "inactive"}
{"molecule": "O=C(Cn1c(-c2ccccn2)nc2ccccc21)NCCN1CCOCC1", "Potency": "inactive"}
{"molecule": "O=C(CCNS(=O)(=O)c1ccccc1)Nc1ccc(Cl)cc1C(=O)c1ccccc1", "Potency": "8.91 µM (active)"}
{"molecule": "CN(C)CCn1c2c(c(SCC(=O)Nc3ccccc3C(F)(F)F)nc1=O)CCCC2", "Potency": "inactive"}
{"molecule": "CC1=NNC(=O)C1CCC(=O)N/N=C(\\C)c1ccc(Cl)cc1", "note": "(centres undefined)", "Potency": "inactive"}
{"molecule": "CN1CCN(CCNC(=O)Nc2ccccc2[N+](=O)[O-])CC1", "Potency": "inactive"}
{"molecule": "CCOC(=O)CCC(NC(=O)c1ccc(CNc2nc3cc(C(F)(F)F)ccc3nc2C(=O)OCC)cc1)C(=O)OCC", "note": "(centres undefined)", "Potency": "inactive"}
{"molecule": "COc1cccc(-c2nc3cc(C)ccc3o2)c1", "Potency": "6.31 µM (active)"}
{"molecule": "Cc1nn2c3cc(N4CCOCC4)ccc3nc2c2ccccc12", "Potency": "inactive"}
{"molecule": "O=C(COC(=O)c1ccccc1)Nc1ccc(Cl)cc1C(=O)c1ccccc1", "Potency": "inactive"}
{"molecule": "COC(=O)C1(O)CC(C(C)C)=NN1C(=O)c1ccc(Cl)cc1", "note": "(centres undefined)", "Potency": "inactive"}
{"molecule": "CCNC(=O)CCc1nc(-c2ccc(C)cc2)no1", "Potency": "inactive"}
{"molecule": "CC(C)(C)NCc1cc(Br)ccc1OC1CCCC1", "Potency": "23.1 µM (active)"}
{"molecule": "CCOC(=O)c1c(-c2cccc(C)c2)csc1NC(=O)c1c(-c2ccccc2)noc1C", "Potency": "0.316 µM (active)"}
{"molecule": "Cc1c(C)c2c(c(C)c1O)CC[C@@](C)(CN1CCN(c3cc(N4CCCC4)nc(N4CCCC4)n3)CC1)O2", "Potency": "10 µM (active)"}
{"molecule": "O=C1CN(C(=O)COc2c(Cl)cccc2Cl)c2ccccc2N1", "Potency": "inactive"}
{"molecule": "Cc1ccc(C(=O)O)c(NC=O)c1OCc1ccccc1", "Potency": "inactive"}
{"molecule": "COc1cc(OC)cc(-c2c(-c3cccs3)c3cc(-c4ccc(OC)cc4F)ccc3n2C)c1", "Potency": "inactive"}
{"molecule": "Cc1cc(C)nc(-n2nc(C)cc2NC(=O)c2ccc(Br)o2)n1", "Potency": "inactive"}
{"molecule": "N#Cc1cc([N+](=O)[O-])ccc1NC(=O)COC(=O)c1cnccn1", "Potency": "inactive"}
{"molecule": "Cc1cccc2nc(CSc3nc4[nH]ncc4c(=O)n3-c3cccc(Cl)c3)cc(=O)n12", "Potency": "7.31 µM (active)"}
{"molecule": "COCCn1cnc2c1c(=O)n(Cc1ccc(Br)cc1)c(=O)n2Cc1ccccc1", "Potency": "inactive"}
{"molecule": "CCCc1cc(=O)[nH]c(SCC(=O)Nc2ccc(S(=O)(=O)N3CCCC3)cc2)n1", "Potency": "inactive"}
{"molecule": "CCOC(=O)C1=C(CN2CCCCCC2)NC(=O)NC1c1cccc([N+](=O)[O-])c1", "note": "(centres undefined)", "Potency": "inactive"}
{"molecule": "COc1ccc(S(=O)(=O)Nc2ccc(S(=O)(=O)N3CCCCC3)cc2)cc1OC", "Potency": "inactive"}
{"molecule": "COc1ccc(CCn2nnnc2C(c2ccccc2)N2CCN(C)CC2)cc1OC", "note": "(centres undefined)", "Potency": "inactive"}
{"molecule": "COC1=NC2=NCCN2C(OC)=N1", "Potency": "inactive"}
{"molecule": "COc1cccc(NC(=O)C/C(C)=N/NC(=O)C2CCCCC2)c1", "Potency": "inactive"}
{"molecule": "CCN(c1ccccc1)S(=O)(=O)c1cc(C(=O)NCc2ccccn2)ccc1C", "Potency": "inactive"}
{"molecule": "Cn1c(CCNS(=O)(=O)c2ccc(F)cc2)nnc1SCc1cccnc1", "Potency": "inactive"}
{"molecule": "CC(C)(C)c1cc(C(=O)NN)n(Cc2ccc(Cl)cc2Cl)n1", "Potency": "11.2 µM (active)"}
{"molecule": "C=CCNC(=O)C1CC2c3ccccc3C1c1ccccc12", "note": "(centres undefined)", "Potency": "inactive"}
{"molecule": "NNC(=O)c1ccc(Cl)cc1Cl", "Potency": "inactive"}
{"molecule": "O=C(Nc1cccc(S(=O)(=O)NC2=NCCC2)c1)c1ccc(F)cc1F", "Potency": "inactive"}
{"molecule": "COc1ccc(-c2[nH]ncc2CN(C)Cc2cccnc2)c(F)c1", "Potency": "inactive"}
{"molecule": "CCOC(=O)c1ccc(N2C(=O)c3[nH]nc(-c4ccccc4)c3C2c2ccc(C(C)C)cc2)cc1", "note": "(centres undefined)", "Potency": "inactive"}
{"molecule": "O=C(CN(Cc1ccccc1)C(=O)CCC(=O)Nc1ccccn1)NCCc1ccccc1", "Potency": "inactive"}
{"molecule": "C[N+](C)(CCCCCC[N+](C)(C)CCCN1C(=O)c2cccc3cccc(c23)C1=O)CCCN1C(=O)c2cccc3cccc(c23)C1=O", "Potency": "5.01 µM (active)"}
{"molecule": "Cc1ccc(S(=O)(=O)N(C)C)cc1NC(=O)C1Cc2ccccc2CN1C(=O)c1ccco1", "note": "(centres undefined)", "Potency": "inactive"}
{"molecule": "CSc1nc(-c2ccccc2)nc(C(Cl)Cl)n1", "Potency": "3.55 µM (active)"}
{"molecule": "CCOC(=O)N/N=C1\\C[C@@H](O)[C@@H](O)[C@@H]2[C@@H]3C(=O)N(C4CCCCC4)C(=O)[C@@H]3CC[C@@H]12", "Potency": "inactive"}
{"molecule": "CCOc1ccc(C(O)Cc2nc3ccccc3n2C)cc1", "note": "(centres undefined)", "Potency": "inactive"}
{"molecule": "O=C(NC1=CC(=O)c2ccccc2C1=O)c1ccccc1", "Potency": "10 µM (active)"}
{"molecule": "Cc1cccc(N=C2NN=C(c3c[nH]c4ccccc34)CS2)c1", "Potency": "inactive"}
{"molecule": "CCOC(=O)C1CCCN(C(=O)C2CCN(S(=O)(=O)c3ccc(Cl)c(C(F)(F)F)c3)CC2)C1", "note": "(centres undefined)", "Potency": "inactive"}
{"molecule": "Cc1cc(NC(=O)c2cc3ccccc3o2)no1", "Potency": "inactive"}
{"molecule": "CC(=O)c1c(O)c(C)c(O)c(Cc2c(O)c3c(c(C(=O)/C=C\\c4ccccc4)c2O)OC(C)(C)C=C3)c1O", "Potency": "3.16 µM (active)"}
{"molecule": "COc1ccc(Cn2nnc3c(=O)[nH]c(C4CCN(C(=O)c5ccccc5Cl)CC4)nc32)cc1", "Potency": "inactive"}
{"molecule": "OCc1ccc(-c2ccccc2)c(-c2ccccc2)c1", "Potency": "inactive"}
{"molecule": "CC(Oc1ccc(Br)cc1)C(=O)NCC(c1ccco1)N1CCCCC1", "note": "(centres undefined)", "Potency": "inactive"}
{"molecule": "Cc1ccc(CN2CCNC(=O)C2CC(=O)NCc2csc(C(C)C)n2)cc1", "note": "(centres undefined)", "Potency": "inactive"}
{"molecule": "O=C(Nc1c2c(nc3ccccc13)CCCC2)c1ccccc1Br", "Potency": "inactive"}
{"molecule": "Cc1csc(SCC(=O)Nc2sccc2C#N)n1", "Potency": "4.47 µM (active)"}
{"molecule": "Cc1ccc(/C=C2\\CCn3c2nc2cc(C(=O)O)ccc2c3=O)c(C)c1", "Potency": "inactive"}
{"molecule": "COCCn1nnnc1C(c1cc2ccc(OC)cc2[nH]c1=O)N1CCc2ccccc2C1", "note": "(centres undefined)", "Potency": "inactive"}
{"molecule": "Cc1ccc(-c2csc(C(C#N)=C(O)CN3CCN(C(=O)c4ccco4)CC3)n2)cc1", "Potency": "inactive"}
{"molecule": "CCOC(=O)N(Cc1ccccc1)C1CC1", "Potency": "inactive"}
{"molecule": "CC(C)Cc1nc(N2CCOCC2)c(C#N)c2c1CCC2", "Potency": "inactive"}
{"molecule": "O=C(c1ccc(N2CCOCC2)c([N+](=O)[O-])c1)N1CCN(c2ccccc2F)CC1", "Potency": "inactive"}
{"molecule": "N[C@@H](Cc1ccccc1)C(=O)N1CCC(C(=O)NCC(=O)Nc2ccc(F)cc2)CC1", "Potency": "inactive"}
{"molecule": "COc1cc(C=NNC(=O)c2cccnc2)ccc1OC(=O)c1ccccc1F", "Potency": "inactive"}
{"molecule": "O=c1c2ccccc2ncn1CCc1ccncc1", "Potency": "inactive"}
{"molecule": "O=C(NCc1ccncc1)C(=O)NCC1OCCN1S(=O)(=O)c1ccc(Br)cc1", "note": "(centres undefined)", "Potency": "inactive"}
{"molecule": "COc1ccc(CCNC(=O)COC(=O)c2ncc(Cl)c(Cl)c2Cl)cc1OC", "Potency": "inactive"}
{"molecule": "COc1ccc(NS(=O)(=O)c2ccc(Oc3c(C#N)cccc3C#N)cc2)cc1", "Potency": "2.82 µM (active)"}
{"molecule": "CCc1ccc(N2CC(C(=O)N3CCCCCC3)CC2=O)cc1", "note": "(centres undefined)", "Potency": "inactive"}
{"molecule": "CC(NC(=O)c1cccc(S(=O)(=O)N2CCc3ccccc3C2)c1)c1ccco1", "note": "(centres undefined)", "Potency": "inactive"}
{"molecule": "CN(C(=O)CCNC(=O)Cn1ccc2ccccc2c1=O)c1ccc(Br)cc1", "Potency": "inactive"}
{"molecule": "O=C(NCCN1CCOC1=O)C1CCC(=O)N(CCc2ccc(Cl)cc2)C1", "note": "(centres undefined)", "Potency": "inactive"}
{"molecule": "Cc1ccccc1N1CCN(C(=O)c2cccnc2)CC1", "Potency": "inactive"}
{"molecule": "CCN1CCN(c2nc(Nc3cccc(F)c3)nc(N)c2[N+](=O)[O-])CC1", "Potency": "12.6 µM (active)"}
